PubChem BioAssay (NCATS)
Several values for one entry are separate records, joined by “and”; a condition that tells them apart may be missing. Equal entries are not always repeated. Inconclusive results are not listed. Activity calls are given as the source filed them. The call rests on the fitted dose curve; in most records, active means well fitted curve in the direction sought with a large enough effect; inconclusive means small, poorly fitted or top-dose-only effect, or another doubt; inactive means no such curve, though single readings can be large; an effect the other way counts as inactive or inconclusive.

Tests used:
[1] = Viability qHTS for spleen associated tyrosine kinase inhibitor (SYKi) naive MV4-11 cells (AID 1963823); further: nearly all actives have a fitted effect of over 40% in size
Outline: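 In this viability screen, compounds acted on SYK inhibitor naive MV4-11 cells for three days (72 hr, 37 C). Remaining viable cells were measured by CellTiter-Glo luminescence following a 10 min room-temperature development.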

[2] = Viability qHTS for spleen associated tyrosine kinase inhibitor (SYKi) drug resistant MV4-11 cells (AID 1963824); further: nearly all actives have a fitted effect of over 35% in size
Outline: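 SYK inhibitor-resistant MV4-11 AML cells, 500 per well, added to predispensed compounds and incubated 72 hr at 37 C, 5% CO2. Viability measured by CellTiter-Glo luminescence after 10 min at room temperature.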

[3] = Quantitative highthroughput screen to assess conditional lethalithy of NOMO1 cells grown in RPMI1640 with untreated serum (RPMI+s) (AID 1963876); further: nearly all actives have a fitted effect of over 35% in size;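 on Viability: 100% = DMSO wells and 0% = empty wells without cells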
Outline: (§1)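 Each medium arm—HPLM with 10% dialyzed FBS, or RPMI1640 with 5 mM glucose and 10% untreated or dialyzed FBS—was screened against an 11-point, 3-fold compound titration for 48 h at 37 °C, with CellTiter-Glo luminescence as endpoint.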

[4] = Quantitative highthroughput screen to assess conditional lethalithy of NOMO1 cells grown in RPMI1640 with dialyzed fetal bovine serum (RPMI+ds) (AID 1963877); further: nearly all actives have a fitted effect of over 30% in size;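 on Viability: series mostly up to about 46 µM; 100% = DMSO control wells and 0% = empty wells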
Outline: as §1

[5] = Quantitative highthroughput screen to assess conditional lethalithy of NOMO1 cells grown in Human Plasma-Like Medium with dialyzed fetal bovine serum (HPLM+ds) (AID 1963878); further: nearly all actives have a fitted effect of over 35% in size;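 on Viability: 100% = DMSO wells and 0% = empty wells on each plate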
Outline: as §1

[6] = Quantitative highthroughput screen to assess conditional lethalithy of P12 Ichikawa cells grown in Human Plasma-Like Medium with dialyzed fetal bovine serum (HPLM+ds) (AID 1963879); conditions: Potency: viability; further: nearly all actives have a fitted effect of over 35% in size; on Viability: series mostly up to about 46 µM
Outline: as §1

[7] = Quantitative highthroughput screen to assess conditional lethalithy of P12 Ichikawa cells grown in RPMI1640 with dialyzed fetal bovine serum (RPMI+ds) (AID 1963880); conditions: Potency: P12-Ichikawa viability; further: nearly all actives have a fitted effect of over 35% in size;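 on Viability: 100% = DMSO wells and 0% = empty wells on each plate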
Outline: as §1

[8] = Quantitative highthroughput screen to assess conditional lethalithy of P12 Ichikawa cells grown in RPMI1640 with untreated serum (RPMI+s) (AID 1963881); conditions: Potency: viability; further: nearly all actives have a fitted effect of over 35% in size;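 on Viability: series mostly up to about 46 µM; 100% = DMSO wells and 0% = empty wells without cells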
Outline: as §1

[9] = Quantitative highthroughput screen to assess conditional lethalithy of SEM cells grown in Human Plasma-Like Medium with dialyzed fetal bovine serum (HPLM+ds) (AID 1963882); further: nearly all actives have a fitted effect of over 35% in size; on Viability: series mostly up to about 46 µM
Outline: as §1

[10] = Cellular viability qHTS for adrenocortical cancer (ACC) cell line SW-13 (AID 1963989); conditions: SW-13 ACC cells viability, CellTiter-Glo, 48 h; activity (max response): hits give low values; further: nearly all actives have a fitted effect of over 65% in size;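 on activity (max response): cells grown in serum-free medium with ITS supplement; on the % scale 0 is the no-effect control and ±100 the full control effect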
Outline: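 IC50 and maximal-response values come from four-parameter logistic fits of titration data. SW-13 cells in serum-free medium received compounds (up to 46 uM final) for 48 h before CellTiter-Glo luminescence.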

[11] = Cellular viability qHTS for adrenocortical cancer (ACC) cell line NCI-H295R (AID 1963990); further: nearly all actives have a fitted effect of over 60% in size
Outline: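 Adrenocortical carcinoma cells, suspended at 300 000 cells/mL in serum-free DMEM plus ITS, rested overnight before pin transfer of compound. After two days' incubation, ATP-dependent luminescence was recorded and curve-fitted.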

[12] = Quantitative highthroughput screen to assess conditional lethalithy of SEM cells grown in RPMI1640 with unreated serum (RPMI+s) (AID 1963883); further: nearly all actives have a fitted effect of over 35% in size;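 on Viability: 100% = DMSO wells and 0% = empty wells without cells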
Outline: as §1

[13] = Quantitative highthroughput screen to assess conditional lethalithy of SEM cells grown in RPMI1640 with dialyzed fetal bovine serum (RPMI+ds) (AID 1963884); further: nearly all actives have a fitted effect of over 35% in size;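 on Viability: series mostly up to about 46 µM; 100% = DMSO control wells and 0% = empty wells without cells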
Outline: as §1
Potency means the concentration at half of the fitted maximal effect.

C=C1C(=O)[C@@]23C(CC[C@@H]1[C@H]2O)[C@@]12CO[C@]3(O)[C@@H](O)[C@@H]1C(C)(C)CC[C@@H]2O (stereo partly drawn)
active: Potency [1] 1.32 µM | Potency [2] 1.3 µM | Potency [3] 20.9 µM | Potency [4] 23.5 µM | Potency [5] 18.7 µM | Potency [6] 13.2 µM | Potency [7] 7.43 µM | Potency [8] 7.43 µM | Potency [9] 8.33 µM | Potency [10] 28.2 µM | Potency [11] 10 µM

CNC[C@H](O)c1ccc(O)c(O)c1
inactive: Potency [1] | Potency [2] | Potency [3] | Potency [4] | Potency [5] | Potency [6] | Potency [7] | Potency [8] | Potency [12] | Potency [13] | activity (max response) [10] -16.4% and -3.87% | Potency [11]

CCn1c(-c2nonc2N)nc2cncc(CNC3CCNCC3)c21
active: Potency [1] 2.91 µM and 2.95 µM | Potency [2] 7.31 µM and 5.25 µM | Potency [3] 9.35 µM | Potency [4] 18.7 µM | Potency [5] 3.72 µM | Potency [6] 6.62 µM | Potency [7] 18.7 µM | Potency [8] 23.5 µM | Potency [12] 2.35 µM | Potency [13] 10.5 µM

CC(C)c1ccc2c(c1)c(SC(C)(C)C)c(CC(C)(C)C(=O)O)n2Cc1ccc(Cl)cc1
active: Potency [1] 16.6 µM | Potency [2] 10.5 µM
inactive: Potency [3] | Potency [4] | Potency [5] | Potency [6] | Potency [7] | Potency [8] | Potency [9] | Potency [13] | activity (max response) [10] 11.6% | Potency [11]

O=c1cc(-c2cccc3c2Sc2ccccc2S3)oc(N2CCOCC2)c1
inactive: Potency [3] | Potency [4] | Potency [5] | Potency [6] | Potency [7] | Potency [8] | Potency [9] | Potency [13]
active: Potency [1] 6.51 µM and 16.6 µM | Potency [2] 5.8 µM and 9.34 µM | Potency [10] 28.2 µM

COC(=O)N1CC2(CC2)C[C@H](C(=O)NO)[C@H]1C(=O)N1CCN(c2ccccc2)CC1
inactive: Potency [1] | Potency [2] | activity (max response) [10] -14.2% | Potency [11]
active: Potency [3] 0.524 µM | Potency [4] 3.31 µM | Potency [5] 0.295 µM | Potency [6] 0.331 µM | Potency [7] 1.05 µM | Potency [8] 2.34 µM | Potency [9] 1.17 µM | Potency [13] 0.66 µM

CC(C)[C@H](O)C(=O)N[C@@H](C)C(=O)N[C@@H]1C(=O)N(C)CCc2ccccc21
inactive: Potency [1] | Potency [2] | Potency [3] | Potency [4] | Potency [5] | Potency [6] | Potency [7] | Potency [8] | Potency [12] | Potency [13] | activity (max response) [10] 8.71% | Potency [11]

O=c1cc(N2CCOCC2)oc2c(-c3cccc4c3sc3ccccc34)cccc12
active: Potency [1] 1.48 µM | Potency [2] 1.86 µM | Potency [10] 25.1 µM | Potency [11] 12.6 µM
inactive: Potency [3] | Potency [4] | Potency [5] | Potency [6] | Potency [7] | Potency [8]

O=C(O)c1ccccc1C(=O)Nc1ccc(-c2ccccc2)cc1
inactive: Potency [1] | Potency [2] | Potency [3] | Potency [4] | Potency [5] | Potency [6] | Potency [7] | Potency [8] | activity (max response) [10] -5.47% | Potency [11]

CC(C)C[C@H](NC(=O)[C@H](CCc1ccccc1)NC(=O)CN1CCOCC1)C(=O)N[C@@H](Cc1ccccc1)C(=O)N[C@@H](CC(C)C)C(=O)[C@@]1(C)CO1
active: Potency [1] 0.003 µM | Potency [2] 10.6 nM and 4.7 nM | Potency [3] 0.0372 µM | Potency [4] 0.0372 µM | Potency [5] 0.0372 µM | Potency [6] 0.0332 µM | Potency [7] 0.0235 µM | Potency [8] 0.0209 µM | Potency [12] 0.0083 µM | Potency [13] 0.0132 µM | Potency [10] 103 nM and 112 nM | Potency [11] 65.1 nM and 63.1 nM

CNCc1ccc(-c2[nH]c3cc(F)cc4c3c2CCNC4=O)cc1
active: Potency [1] 13 µM and 16.6 µM | Potency [2] 20.6 µM and 14.8 µM
inactive: Potency [3] | Potency [4] | Potency [5] | Potency [6] | Potency [7] | Potency [8] | Potency [13] | Potency [11]

COc1cc(N2CCC(O)CC2)ccc1Nc1cc(Nc2ccccc2S(=O)(=O)C(C)C)c2cc[nH]c2n1
inactive: Potency [3] | Potency [4] | Potency [5] | Potency [6] | Potency [7] | Potency [8] | activity (max response) [10] -1.42% | Potency [11]
active: Potency [1] 16.4 µM and 10.5 µM | Potency [2] 20.6 µM and 14.8 µM

CCOC(=O)[C@H](CCc1ccccc1)N[C@H]1CS[C@H](c2cccs2)CN(CC(=O)O)C1=O
inactive: Potency [9] | Potency [13] | Potency [11]
active: Potency [1] 7.42 µM | Potency [2] 13.3 µM and 5.9 µM | Potency [3] 10.5 µM | Potency [4] 13.2 µM | Potency [5] 5.26 µM | Potency [6] 8.33 µM | Potency [7] 14.8 µM | Potency [8] 9.35 µM

CC[C@@H](C)[C@H](NC(=O)[C@H](CC1CCCCC1)NC(=O)c1ccno1)C(=O)N1CCC2(CCc3ccccc32)CC1
active: Potency [1] 13 µM | Potency [2] 18.4 µM
inactive: Potency [3] | Potency [4] | Potency [5] | Potency [6] | Potency [7] | Potency [8] | activity (max response) [10] -1.23% | Potency [11]
